± gives the standard deviation.
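Also: 1 nM active piRISC with 0.1 nM target library at 33 °C single turnover.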

The assay has as its system MILI (PIWIL2) piRISC loaded with piRNA #1 (26 nt). Kind of assay: pre-steady-state target cleavage rate (min^-1); guide: piRNA #1 5'p-UGAGGUAGUAGGUUGUAUAGUAUCCA; MIWI and MILI are mouse PIWI proteins and EfPiwi is from a freshwater sponge; tags in brackets are library labels; higher = faster piRNA-guided slicing of the target. The following applies: auxiliary factor: 500 nM mouse GTSF1. An outline of the steps: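 For Cleave-'n-Seq, a transcribed, DNA-blocked target RNA library […] met 1 nM active affinity-purified piRISC with one synthetic guide at 33 °C for 0–8 or 0–960 min in HEPES–potassium acetate buffer, with or without 500 nM GTSF1 partner protein. Uncleaved targets were sequenced and normalised to depth and weakly complementary targets, with three trials pooled and k3 capped at 0.0001 min^-1. A burst-and-steady-state fit supplied the pre-steady-state cleavage rate.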
On to GGAGACCUAUGAUAACAACCUACUUACCUCA, for which the “pre-steady-state target cleavage rate” value was determined as 0.00599 ± 0.0021.

With GGAGACCUAUGAUAACAACCUAAUACCUCA, the “pre-steady-state target cleavage rate” value came to 0.00414 ± 0.0023.

Turning to GGAGACCUAACUAUACUACCUACUUCCUCA, the “pre-steady-state target cleavage rate” value turned out to be 0.0587 ± 0.013.

Regarding GGAGUGGUUACUAUACAAGCUACUACCUCA, the “pre-steady-state target cleavage rate” value came out at 0.213 ± 0.016.

For the sequence GGAGACCUAACUAUUCAAGCUACUACCUCA, the “pre-steady-state target cleavage rate” value amounted to 0.217 ± 0.027.

For GGAGACCUAUCUUUACAACCUACUAGCUCA, the “pre-steady-state target cleavage rate” value stood at 0.0374 ± 0.0091.

For the sequence GGAGACGUUACUAUUCAACCUACUACCUCA, the “pre-steady-state target cleavage rate” value came out at 0.168 ± 0.011.

As to GGAGACCUAUGUUUACAACCUACUACCACA, the “pre-steady-state target cleavage rate” value came to 0.0147 ± 0.0041.

With GGAGACCUAUCAAUACAACCUACUACCUGA, the “pre-steady-state target cleavage rate” value was determined as 0.0265 ± 0.0091.

As to GGAGACCUAUGAUAUGUUGCUGACUACCUCA, the “pre-steady-state target cleavage rate” value was below 0.0001.

Take GGAGACCUAUGAUAUGUUGGUACUACGAGA: the “pre-steady-state target cleavage rate” value is below 0.0001.

On to GGAGACCUAACUAAAGAACCUACUACCUCA, for which the “pre-steady-state target cleavage rate” value came out at 0.0693 ± 0.013.

With GGAGAGUAUACUAUACAACCUACUACCUCA, the “pre-steady-state target cleavage rate” value came out at 0.184 ± 0.011.

For GGAGACCAUUGUAUACAACCUACUACCUCA, the “pre-steady-state target cleavage rate” value came to 0.0325 ± 0.0067.

Turning to GGAGACCUAUGAUUAUCAACCUACUACCUCA, the “pre-steady-state target cleavage rate” value was 0.00367 ± 0.0025.

For GGAGACCUAUGAUAACAACUUACUACCUCA, the “pre-steady-state target cleavage rate” value is 0.00545 ± 0.0023.

On to GGAGACCUAUGUAUGACAACCUACUACCUCA, for which the “pre-steady-state target cleavage rate” value stood at 0.0123 ± 0.0037.

GGAGACCUAUGUAUACAACCUACUAGCUCA: the “pre-steady-state target cleavage rate” value was found to be 0.0155 ± 0.0035.

Take GGAGACCUAUGAAUACAACCUCCUACCUCA: the “pre-steady-state target cleavage rate” value worked out at 0.00498 ± 0.0023.

Take GGAGACCUUACUAUAGAACCUACUUCCUCA: the “pre-steady-state target cleavage rate” value was found to be 0.00446 ± 0.0033.

Regarding GGAGACCUUACAAUACAACCUACUACGUCA, the “pre-steady-state target cleavage rate” value amounted to 0.0615 ± 0.009.

Turning to GGAGACCUUACUUUACAACCUACUUCCUCA, the “pre-steady-state target cleavage rate” value came out at 0.0347 ± 0.011.

On to GGAGUCGAUACUAUAGAACCUACUACCUCA, for which the “pre-steady-state target cleavage rate” value came out at 0.0641 ± 0.0083.

Consider GGAGACCUAUGUAUACAACCUACUACCUGCA, for which the “pre-steady-state target cleavage rate” value was 0.0635 ± 0.011.

GGAGACGAUUCUAUACAACCUACUACGUCA: the “pre-steady-state target cleavage rate” value worked out at 0.0993 ± 0.0097.

As for GGAGACCUAUGAUAUGUUCCUUCUACCUGA, the “pre-steady-state target cleavage rate” value is below 0.0001.

As for GGAGACCUUACUAUACAUCCUACUACGUCA, the “pre-steady-state target cleavage rate” value came to 0.141 ± 0.022.

For GGAGACCUAUCUAUAGAAGCUACUACCUCA, the “pre-steady-state target cleavage rate” value is 0.143 ± 0.019.

Take GGAGACCAUACUAUUCAACGUACUACCUCA: the “pre-steady-state target cleavage rate” value was found to be 0.019 ± 0.0049.

Regarding GGAGACCUUAGUAUACAAGCUACUACCUCA, the “pre-steady-state target cleavage rate” value is 0.174 ± 0.012.

Consider “GGAGACCUAUGAUAUGUUCCUACUACCUCU [g2:g12:cont:t1U]”, for which the “pre-steady-state target cleavage rate” value was below 0.0001.

On to GGAGACCUAUCAAUACUACCUACUACCUCA, for which the “pre-steady-state target cleavage rate” value was 0.0216 ± 0.0056.

Regarding GGAGACCUUACUAUACAUCCUUCUACCUCA, the “pre-steady-state target cleavage rate” value came to 0.0405 ± 0.0086.

GGAGACCUAUCUAUACAACGAACUACCUCA: the “pre-steady-state target cleavage rate” value was determined as 0.00423 ± 0.0023.

As for GGAGACCUAUCUAUACAGCCUACUACCUCA, the “pre-steady-state target cleavage rate” value stood at 0.0315 ± 0.006.

For the sequence GGAGACCUAUGAUAUGAAGCUACUUCCUCA, the “pre-steady-state target cleavage rate” value was below 0.0001.

In the case of GGAGACCUAUCUAUACAACCUAGUUCCUCA, the “pre-steady-state target cleavage rate” value turned out to be 0.0148 ± 0.0059.

For the sequence “GGAGACCAUACUAUACUUGGAUGAUGGAGA [g15:g23:cont:t1A]”, the “pre-steady-state target cleavage rate” value is below 0.0001.

As for GGAGACCUAUCUAUUCAACCUACUAGCUCA, the “pre-steady-state target cleavage rate” value worked out at 0.0826 ± 0.014.

GGAGACCUAAGUAUACUACCUACUACCUCA: the “pre-steady-state target cleavage rate” value worked out at 0.0377 ± 0.0069.

The record behind these values is the supplement of paper PMC10338343.
